Measurements published in PubChem BioAssay (NCATS).
Records with an inconclusive call do not appear. Unmarked numbers belong to inactive results. Calls of active or inactive are those of the source. Calls come from the whole dose curve; as a rule, active = well fitted cell-killing curve with a large enough effect; inconclusive = small, poorly fitted or top-dose-only effect; inactive = flat fitted curve, though single readings scatter.

Test: Cellular viability qHTS for adrenocortical cancer (ACC) cell line SW-13 (AID 1963989); note: nearly all actives have a fitted effect of over 65% in size;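 for activity (max response): cells grown in serum-free medium with ITS supplement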
Details: SW-13 ACC cells viability, CellTiter-Glo, 48 h; activity (max response): active compounds read low
From the text: PI: Naris Nilubol, MD Surgical Oncology Program, National Cancer Institute (NCI) National Institute of Health (NIH), Bethesda, Maryland Adrenocortical cancer (ACC) is a rare malignancy with poor survival outcomes and few treatment options. Currently, mitotane is the only FDA-approved therapy for ACC. Although adjuvant radiation therapy is rarely utilized, it has the potential to improve survival in select cases. Through a quantitative high-throughput drug screen (qHTS), we identified auranofin (AF), a thioredoxin reductase (TXNRD) inhibitor, as a promising candidate drug. This study aims to evaluate whether AF can enhance the efficacy of radiation therapy in the treatment of ACC. Two human ACC cell lines, SW-13 and NCI-H295R, were screened using the National Center for Advancing Translational Sciences (NCATS) Pharmaceutical Collection (NPC) and the Mechanism Interrogation PlatE (MIPE) library (~4,991 compounds). CellTiter-Glo (Cat # G7570, Promega, Madison, WI) was utilized to measure cell viability. Described herein are the results of the corresponding viability assay.
PROTOCOL TABLE (as described by Inglese J, Shamu CE and Guy RK. 2007) SEQUENCE No. (e.g., 1, 2, 3, etc.); […] (e.g., Cells, Incubation, Reagent, etc.); VALUE; DESCRIPTION. 1; Cells; 5 uL; white, solid-bottom, 1536-well tissue-culture treated plates. 2; Time; overnight culture at 37C with 5% CO2. 3; Compounds and control; 23 nL; Kalypsis pin tool (Wako USA) equipped with a 1536-well pin head to transfer to the assay plates. 4; Time; 48 hours; 37C with 5% CO2. 5; Reagent; 4 uL; CellTiter-Glo luminescent substrate mix. 6; Time; 20 min at room temperature. 7; Detection; Luminescence; ViewLux plate reader NOTES (numbers refer to Sequence numbers above) 1. SW13 cells were harvested from a T175 flask and resuspended in ITS-supplemented DMEM serum-free medium at a concentration of 300 000 cells/mL. Then 5 uL of resuspended cells were dispensed into each well of white, solid-bottom, 1536-well tissue-culture-treated plates using a multidrop combi dispenser. The plates were covered with stainless steel gasket lids. 2-3. The plates were cultured overnight at 37C with 5% CO2. Twenty-three nL of compounds (eight selected concentrations from the NPC / MIPE) or positive control (10 mM stock of bortezomib) in DMSO was transferred to each well of the assay plate using a pin tool (Kalypsys, San Diego, CA, USA). The final concentration of the compounds in the 5 uL assay volume ranged from 0.5 nM to 46 uM. 4-6. After 48 hours of incubation at 37C and 5% CO2, 4 uL of CellTilter-Glo luminescent substrate mix (Promega, Madison, WI, USA) was added to each well. Then the plates were incubated for 20 minutes at room temperature. 7. After incubation, luminescence was measured using a ViewLux plate reader (PerkinElmer, Waltham, MA, USA) with a clear filter was used to measure the number of metabolically competent cells. To determine compound activity in the qHTS assay, the titration-response data for each sample was plotted and modeled by a four-parameter logistic fit yielding IC50 and efficacy (maximal response) values. […] REFERENCES: Inglese J, Shamu CE and Guy RK, Reporting data from high throughput screening of small molecule libraries, Nature Chemical Biology, 2007, 3(8): 438-441. doi.org/10.1038/nchembio0807-438.
% is set by controls: 0 for no effect and ±100 for the full control effect.

| SMILES | activity (max response) [%] | Potency |
| --- | --- | --- |
| Cn1cc(C(=O)[C@@H]2CCc3nc[nH]c3C2)c2ccccc21 | -8.02 |  |
| O=C(CCCN1CCN(c2ccccn2)CC1)c1ccc(F)cc1 | -12.5 |  |
| CCC(=O)Oc1ccc2c(c1)CC[C@@H]1[C@@H]2CC[C@@]2(C)[C@H]1C[C@@H](OC(=O)CC)[C@@H]2OC(=O)CC | 0.953 |  |
| COc1ccc2c(c1)C(=O)N(CCc1ccc(S(=O)(=O)NC(=O)NC3CCCCC3)cc1)C(=O)C2(C)C | -10.4 |  |
| CC(=C(CCOC(=O)C(C)C)SSC(CCOC(=O)C(C)C)=C(C)N(C=O)Cc1cnc(C)nc1N)N(C=O)Cc1cnc(C)nc1N | 9 |  |
| O=C(CCBr)N1CCN(C(=O)CCBr)CC1 | -6.49 |  |
| C=CC[N+]1([C@H]2C[C@H]3[C@@H]4CC[C@H]5C[C@H](O)[C@@H](N6CCOCC6)C[C@]5(C)[C@H]4CC[C@]3(C)[C@H]2OC(C)=O)CCCC1 | -12.6 |  |
| COc1ccc(-n2c(SCCCN3C(=O)c4cccc5cccc(c45)C3=O)nnc2-c2ccncc2)cc1 | -14.9 |  |
| O=C(O)c1c(O)c(-c2ccccc2)nc2ccccc12 | 3.37 |  |
| CCn1c(=O)c2c(nc(/C=C/c3ccc(OC)c(OC)c3)n2C)n(CC)c1=O | -21.5 |  |
| Cc1c(Cl)cccc1S(=O)(=O)Nc1nc(CCN2CCOCC2=O)cs1 | 12.4 |  |
| C=C[C@@H]1CN2CCC1C[C@H]2[C@H](O)c1ccnc2ccc(OC)cc12 (some centres undefined) | 5.73 |  |
| CC(C)NC[C@@H](O)COc1cccc2ccccc12 | -19.3 |  |
| C/C=C(/C(=C/C)c1ccc(OC(C)=O)cc1)c1ccc(OC(C)=O)cc1 |  | 18.4 µM (active) |
| O=C(Cc1ccccc1)Nc1nnc(CCSCCc2nnc(NC(=O)Cc3ccccc3)s2)s1 | 11.1 |  |
| C[C@H]1CN(C2COC2)CCN1c1ccc(Nc2cc(-c3ccnc(N4CCn5c(cc6c5CC(C)(C)C6)C4=O)c3CO)cn(C)c2=O)nc1 | 10.6 |  |
| COc1ccc([C@@H]2Sc3ccccc3NC(=O)[C@@H]2O)cc1 |  | 7.31 µM (active) |
| Nc1n[n+]([O-])c2ccccc2[n+]1[O-] | -11.6 |  |
| CN(C(=O)CCCOc1ccc2[nH]c(=O)ccc2c1)C1CCCCC1 | -3.83 |  |
| C[C@H](N)C(=O)N[C@@H](C)C(=O)NC1[C@H]2CN(c3nc4c(cc3F)c(=O)c(C(=O)O)cn4-c3ccc(F)cc3F)C[C@@H]12 (some centres undefined) | -13.3 |  |
| COc1ccc2cc(CCC(C)=O)ccc2c1 | 2.06 |  |
| N[C@H](C(=O)O)[C@@H](O)c1ccc(O)c(O)c1 | 16 |  |
| CCc1cc(Nc2nccc(-c3c(-c4ccc(OC)c(C(=O)Nc5c(F)cccc5F)c4)nc4ccccn34)n2)c(OC)cc1N1CCC(N2CCN(S(C)(=O)=O)CC2)CC1 | -11.3 |  |
| CCCCN(CCCC)C(C(N)=O)c1ccc(OC)cc1 (centres undefined) | 14.1 |  |
